APOBEC3A inh = human APOBEC3A DNA deaminase inhibition | recombinant A3A, FAM/TAMRA ssDNA deamination fluorescence | inhibition, % at 20 µM | 330,000 tested, 0.41% active | P31941;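 active means at least 40% inhibition at 20 µM here, with at most 30% in a related deaminase screen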;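 further: plate controls were A3A with DMSO for no effect and wells lacking A3A enzyme for full effect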
NTR1 agonist = NTR1 (human) agonism. P30989. NTR1-U2OS beta-arrestin-GFP spot imaging, agonist mode. activation, % at 20 µM. 330,000 tested, 0.17% active;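 active means activation at or above 40% of the spot to cytoplasm intensity ratio, with at least 20 cells analyzed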;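 further: 0% = DMSO without peptide and 100% = 100 nM NTR1 peptide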
Target sequence (P30989 whole entry, looked up): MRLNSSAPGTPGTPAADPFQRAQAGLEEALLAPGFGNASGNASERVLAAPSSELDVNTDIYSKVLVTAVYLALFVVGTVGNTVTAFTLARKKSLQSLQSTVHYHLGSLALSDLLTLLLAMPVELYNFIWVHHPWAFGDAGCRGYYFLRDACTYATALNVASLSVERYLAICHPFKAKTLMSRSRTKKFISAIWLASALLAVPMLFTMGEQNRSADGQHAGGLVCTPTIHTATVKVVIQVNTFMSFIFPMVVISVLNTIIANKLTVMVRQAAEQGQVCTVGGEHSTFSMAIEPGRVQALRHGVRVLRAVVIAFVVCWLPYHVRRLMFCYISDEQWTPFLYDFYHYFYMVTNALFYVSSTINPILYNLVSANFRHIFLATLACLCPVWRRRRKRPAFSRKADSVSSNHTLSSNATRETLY
AHR activator = activators of human aryl hydrocarbon receptor | P35869 | AHR-responsive luciferase reporter cells, luminescence | activation, % at 5 µM | 320,000 tested, 2.5% active | AID 2796; in the data active means activation above about 47%;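 further: 0% = vehicle wells and 100% = reference agonist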
APOBEC3G inh = inhibitors of human APOBEC3G DNA deaminase. Q9HC16. recombinant A3G, ssDNA deamination FAM/TAMRA fluorescence. inhibition, % at 20 µM. 330,000 tested, 0.28% active. AID 493012;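 active means inhibition of at least 40% at 20 µM, with no more than 30% in the related APOBEC3A deaminase screen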;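 further: plate controls were DMSO wells with A3G for no effect and wells lacking A3G enzyme for full effect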
A3A conf = confirmation of human APOBEC3A DNA deaminase inhibitors. inhibition, % at 20 µM. recombinant A3A, ssDNA deaminase UDG fluorescence assay. shares compounds with APOBEC3A inh. AID 493151. 1,400 tested, 63% active;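 active means inhibition reaching a set limit, 80% of the first screen's cutoff, at 20 µM in any replicate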;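 further: plate controls were DMSO wells with A3A for no effect and wells lacking A3A enzyme for full effect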
UDG A3A counter = UDG inhibition in APOBEC3A counter-screen. shares compounds with APOBEC3A inh. UDG counterscreen, FAM/TAMRA uracil oligo fluorescence. inhibition, % at 20 µM. 1,000 tested, under 10 active; call rule not given here
Numbers without * were called inactive; · = no result shown. An excerpt weighted towards active compounds, which were near 3.2% of everything screened.

SMILES | APOBEC3A inh | NTR1 agonist | AHR activator | APOBEC3G inh | A3A conf | UDG A3A counter
CN1CCC(N(C)S(=O)(=O)c2ccc(NC(=O)COc3ccc(F)cc3)cc2)CC1 | 64* | -1 | 0 | 13 | 58* | -2
COc1ccc(CCNC(=O)Cc2c(Cl)cccc2Cl)cc1 | 44* | 0 | 0 | 3 | 7 | ·
Cc1ccc(N=CC2=C(O)CC(c3cccc(Cl)c3)CC2=O)cc1 (configuration not stated) | 1 | -1 | 3 | -5 | · | ·
CCC(C)(C)C1CCC(=NNC(=S)Nc2ccccc2)CC1 (configuration not stated) | 2 | 3 | 6 | -4 | · | ·
C[n+]1ccc(/C=C/c2ccc(Br)cc2)cc1 | 51* | 0 | 5 | 22 | 82* | -34
O=C(O)CSc1nnc2c(n1)[nH]c1ccccc12 | -2 | 0 | 6 | -6 | · | ·
Cn1c2ccccc2n2c(=O)c(=O)n(CC(=O)c3ccc(Cl)cc3)nc12 | 1 | 4 | 10 | -6 | · | ·
C/C(=N\NC(=O)c1cc2c(s1)CCC(C)C2)c1ccc[nH]1 (configuration not stated) | -1 | -2 | 40 | -7 | · | ·
CN(C)/C=C(/C(=O)c1ccc(Cl)cc1)S(C)(=O)=O | 43* | 0 | 3 | 5 | 1 | ·
COn1cnnc1-c1ccccc1 | 47* | 0 | 0 | 18 | 6 | ·
COc1cc(/C=C(/C#N)C(=O)NCCCc2ccccc2)ccc1OCC(=O)O | 40* | 0 | 0 | 11 | 67* | 1
COc1ccc(N2CC(C(=O)Nc3ccc(S(=O)(=O)N4CCOCC4)cc3)CC2=O)cc1 (configuration not stated) | 48* | 1 | -1 | 9 | 26 | ·
CCS(=O)(=O)N1CCN(CC(=O)NC2CCCCC2)CC1 | 1 | 2 | -2 | -2 | · | ·
COC(C(=O)Nc1ccc(Cl)cc1C)c1ccccc1 (configuration not stated) | 53* | -3 | 2 | 12 | 12 | ·
O=C(CCNS(=O)(=O)c1ccccc1F)N1CCN(C/C=C/c2ccccc2)CC1 | 0 | 0 | 2 | 2 | · | ·
Cc1ccc(OCC(=O)NN=C2c3ccccc3-c3ccccc32)cc1 | -1 | 29 | 1 | -3 | · | ·
Cc1cc(C(=O)Nc2cccc(C)c2C)c2ccccc2n1 | -8 | 1 | 10 | -16 | · | ·
CCOC(=O)N1CCN(c2ccc(C(=O)c3cccc(F)c3)cc2)CC1 | 45* | 2 | 0 | -1 | -7 | -2
CCCCC1CCC(C(=O)OC(C)C(=O)Nc2ccc(NC(C)=O)cc2)CC1 (configuration not stated) | 49* | 0 | 9 | 16 | 5 | ·
CC1CCC(NC(=O)CSc2nncs2)CC1 (configuration not stated) | -2 | -1 | -3 | -6 | · | ·
Cc1cccc(NCC(=O)N/N=C/c2cccc(Br)c2)c1 | 0 | 1 | 14 | -4 | · | ·
Cc1cc(C)c(C)c(S(=O)(=O)N2CCC(C(=O)Nc3ccc(S(=O)(=O)N4CCOCC4)cc3)CC2)c1C | 41* | 6 | 0 | 4 | 2 | ·
CCN(CC(=O)Nc1ccc(OC)cc1)C(=O)c1cc(-c2cccs2)nn1-c1ccccc1 | 78* | 4 | -2 | -11 | 1 | 5
CN(Cc1ccc(Cl)c(Cl)c1)C(=O)C1=CC=CN2CCS(=O)(=O)N=C12 | 47* | -1 | 0 | 15 | 43* | -2
O=C(Nc1cc(S(=O)(=O)N2CCOCC2)ccc1N1CCCC1)c1ccc(Cl)cc1 | 0 | 1 | · | 21 | · | ·
SMILES | APOBEC3A inh | NTR1 agonist | AHR activator | APOBEC3G inh | A3A conf | UDG A3A counter
O=c1cccc2n1Cc1cc3ccccc3nc1-2 | 49* | 0 | 58* | 2 | 26 | ·
COc1ccc(CCn2c(C)cc(C(=O)CSc3nnc(N)s3)c2C)cc1 | 44* | -1 | 17 | -7 | -6 | -2
CC1CCN(C(=O)CCc2ccc(S(=O)(=O)NC(C)C)cc2)CC1 | 51* | 1 | 0 | -3 | -7 | -3
COc1ccc(CCNC(=O)CN(C2CCCCC2)S(C)(=O)=O)cc1OC | 44* | 1 | 0 | 25 | 58* | 5
CCC(C)Sc1nnc(Cc2cc(=O)[nH]c(=O)[nH]2)n1-c1ccc(OC)cc1 (configuration not stated) | 63* | 4 | -1 | -4 | -2 | -2
CCOc1ccc2cc(C3CC(c4ccco4)=NN3S(C)(=O)=O)c(=O)[nH]c2c1 (configuration not stated) | 5 | 2 | 4 | 8 | · | ·
O=C(CSCc1ccccc1)N/N=C/c1ccc(OCC(=O)N2CCCCC2)cc1 | · | · | 1 | · | · | ·
